Screening data: PubChem BioAssay, National Center for Advancing Translational Sciences (NCATS)
This is a sample that favours compounds with a hit; in the whole collection about 2.4% have one here.
D2 ag-1: HTS Assay for Allosteric Agonists of the Human D2 Dopamine Receptor: Primary Screen for Agonists; D(2) dopamine receptor (Homo sapiens), P14416; HEK293 T-REx D2 cells, calcium flux agonist mode; activation, % at 2 µM; 340,000 compounds, 0.53% hits; AID 485358, 2010;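 active = activation over 3 SD above normal in the single-dose calcium agonist read, cut at about 30% in these data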; also: 0% is about no effect
Target sequence (P14416 whole entry, looked up): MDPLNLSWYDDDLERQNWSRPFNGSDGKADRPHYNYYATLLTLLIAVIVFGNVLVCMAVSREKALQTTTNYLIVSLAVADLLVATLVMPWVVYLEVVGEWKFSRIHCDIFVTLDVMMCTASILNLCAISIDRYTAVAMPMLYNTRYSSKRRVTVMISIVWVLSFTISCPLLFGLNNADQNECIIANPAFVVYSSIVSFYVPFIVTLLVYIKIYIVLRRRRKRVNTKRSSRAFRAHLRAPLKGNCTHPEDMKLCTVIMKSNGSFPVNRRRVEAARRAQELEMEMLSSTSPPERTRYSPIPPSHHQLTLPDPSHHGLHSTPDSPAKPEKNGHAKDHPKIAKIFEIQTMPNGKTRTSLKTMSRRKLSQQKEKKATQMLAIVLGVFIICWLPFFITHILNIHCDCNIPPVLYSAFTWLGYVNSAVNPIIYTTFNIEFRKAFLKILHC
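Agonism is scored from calcium flux in a force-coupled, inducible HEK293 cell line expressing D2, read kinetically for 180 s after compound addition against dopamine controls.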
D2 ag-2: Beta-Arrestin HTS for Positive Allosteric Modulators of the Human D2 Dopamine Receptor: Agonists | 360,000 compounds, 0.084% hits | DiscoveRx PathHunter D2 beta-arrestin, luminescence, 90 min; 100% = 57 uM dopamine signal | D(2) dopamine receptor (Homo sapiens), P14416 | activation, % (test concentration not listed) | AID 624465, 2012; in the data active = activation above about 40%
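Agonist mode: compounds alone added to overnight-plated D2 PathHunter cells for 90 min at 37 C, with 57 uM final dopamine (EC100) defining full response. Beta-arrestin recruitment detected by chemiluminescent reagent, read after 1 h at ambient temperature.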
D2 PAM-1: Beta-Arrestin HTS for Positive Allosteric Modulators of the Human D2 Dopamine Receptor: Potentiators; DiscoveRx D2 beta-arrestin cells, luminescence, 90 min; 100% = 57 uM dopamine signal; potentiation, % (concentration not given with the values); 360,000 compounds, 0.23% hits; AID 624464, 2012; in the data active = potentiation above about 50%
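D2 cells co-treated with compound plus 50 nM dopamine (EC20) for 90 min at 37 deg C to detect potentiation. Beta-arrestin recruitment was read as enzyme-fragment luminescence after 1 h at ambient temperature. Full response was set by 57 uM dopamine.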
D2 PAM-2: HTS Assay for Positive Allosteric Modulators of the Human D2 Dopamine Receptor: Primary Screen for Potentiators; D(2) dopamine receptor (Homo sapiens), P14416; HEK293 T-REx D2, calcium flux, EC20 dopamine potentiation; potentiation, % at 10 µM; 340,000 compounds, 0.34% hits; AID 485347, 2010;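 active = potentiation over 3 SD above the plate norm, cut at about 30% in these data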; also: 0% is about no effect
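Primary screen. Calcium kinetics in induced HEK293 T-REx D2 cells: compound pre-addition 180 s, EC20 dopamine, 180 s more.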
D2 antagonist: HTS Assay for Allosteric Antagonists of the Human D2 Dopamine Receptor: Primary Screen for Antagonists; D(2) dopamine receptor (Homo sapiens), P14416; HEK293 TREx D2 cells, calcium flux, dopamine EC80; inhibition, % at 10 µM; 340,000 compounds, 2% hits; AID 485344, 2010; in the data active = inhibition above about 30%; inactive = below that, where a call was filed; also: 0% is about no effect
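Calcium flux kinetic readout in an inducible HEK293 TREx D2 line plated overnight at 30 C. After 180 s compound exposure, an EC80 dopamine challenge follows with another 180 s kinetic read to detect antagonism.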
An asterisk follows results filed as active; u = inconclusive; x = no result shown.

SMILES	D2 ag-1	D2 ag-2	D2 PAM-1	D2 PAM-2	D2 antagonist
COc1cc2ncc(C(=O)c3ccc(C)cc3)c(N3CCCCC3)c2cc1OC	0	x	x	-12	x
NC(=O)c1noc(C(=O)N(CC(=O)NC2CCCC2)Cc2ccc3c(c2)OCO3)c1N	1	-1	-10	-3	37*
CC(=O)c1cccc(Nc2cc(C)nc3nc(-c4ccccc4C)nn23)c1	1	x	x	-3	x
COc1cccc(NC(=O)c2cccc3c(=O)c4c([nH]c23)CCCC4)c1	2	x	x	4	x
CC1CC(C)CN(CCOc2ccc(Cl)cc2Cl)C1 (configuration not stated)	x	-2	-18	x	x
CCOc1ccc(NC(C)=O)cc1[N+](=O)[O-]	0	1	-10	-7	6
Cc1ccccc1CSc1nnnn1-c1ccc(C(N)=O)cc1	-1	0	-2	-2	11
COc1ccc(C(=O)C[n+]2cccc(C)c2C)cc1[N+](=O)[O-]	0	-5	-4	-35	59*
CCC(C(=O)Nc1ccccc1OC)n1c(C(=O)OC)cc2sc(Cl)cc21 (configuration not stated)	1	x	x	8	x
COc1ccc2nc3n(c(=O)c2c1)-c1ncccc1C(=O)NC3CC(C)C (configuration not stated)	x	3	x	x	x
OCC1CCCCN1C(=S)NCc1ccco1 (configuration not stated)	1	0	u	-6	8
CCn1nnnc1-c1ccc(OC)c(S(=O)(=O)Nc2ccc(C)c(C)c2)c1	0	2	-19	-2	-18
CCC(C(=O)Nc1ccc(C)c(Cl)c1)n1c(=O)c(-c2ccccc2NC(C)=O)nc2ccccc21 (configuration not stated)	x	x	x	-10	x
COc1ccc(C(=O)NCc2ccccc2CN2CCCC2)cc1S(=O)(=O)N1CCOCC1	0	-7	-17	-23	45*
CCOC(=O)c1cc2c(=O)n3ccccc3nc2n(CC2CCCO2)c1=NC(=O)c1ccccc1OCC (configuration not stated)	0	x	x	0	x
CCOC(=O)Cn1nc(Cc2ccccc2)c2ccccc2c1=O	0	-6	-7	43*	13
O=C(CCC1CCCCC1)NCCN1C2=NC[C@@H](Cc3ccccc3)N2C[C@H]1Cc1ccc(O)cc1	0	-4	-31	-24	51*
COC(=O)c1ccc(CN2CCCC(CO)(Cc3ccccc3F)C2)cc1 (configuration not stated)	-2	-1	-1	-20	84*
CCOC(=O)N1CCN(C(=O)CSc2nnc(Cc3ccccc3)o2)CC1	1	-2	3	31*	-1
COC(=O)C(Cc1ccccc1)NC(=O)CCC(=O)NC(C)CCc1ccccc1 (configuration not stated)	0	-2	-2	-6	0
CCc1sc(C(=O)Nc2cc(Cl)ccc2N2CCCCC2)cc1C	-1	-1	-2	-1	6
O=C(Nc1ccnn1C1CCN(Cc2ccccc2OC(F)F)CC1)c1cccc(F)c1	0	-3	-32	-23	32*
O=C(NC(=S)Nc1ccc2oc(=O)ccc2c1)c1cccc(Cl)c1	0	-4	-7	-2	30*
CS(=O)(=O)N(CCc1ccccc1)CC(N)=O	0	-6	3	-23	31*
CCOc1ccc(CCNC(=O)CCc2cn(Cc3ccc(C)cc3)c3ccccc23)cc1	0	x	x	-2	x
SMILES	D2 ag-1	D2 ag-2	D2 PAM-1	D2 PAM-2	D2 antagonist
COc1ccc(C(=O)NCC(=O)N/N=C/c2c(C)[nH]c3ccccc23)cc1	-1	1	-27	-4	53*
CCn1c(SCC(=O)N2c3ccccc3Sc3ccccc32)nnc1-c1ccco1	1	2	10	40*	-13
c1ccc(Cc2nnc3n2CCCCC3)cc1	0	-1	-14	-4	-7
O=c1c2ccsc2ncn1Cc1ccc(Cl)cc1	1	-8	-2	3	38*
CCN1CCCC1CNC(=O)c1ccccc1Cl (configuration not stated)	x	-1	-13	x	x
COc1cccc(NC(=O)C2CCN(S(=O)(=O)c3ccc4c(c3)CC(C)N4C(C)=O)CC2)c1 (configuration not stated)	-1	-1	-26	-7	17
CCCCCn1c(=O)c(C(=O)OCC)c(O)c2ccccc21	-1	-2	15	9	-2
CCOC(=O)C1CCCN(Cc2nc(N)nc(Nc3ccccc3)n2)C1 (configuration not stated)	0	-3	-36	-20	46*
OC(COc1cccc2ccccc12)CN1CCN(c2ccccc2Cl)CC1 (configuration not stated)	8	-13	-44	-18	39*
CS(=O)(=O)c1nc(-c2cccs2)cc(C(F)(F)F)n1	2	x	x	1	9
Oc1ccc2nnc3c(Br)cnn3c2c1	53*	u	12	6	-9
COc1cc(Cl)c(NC(=O)c2cc3ccccn3n2)c(OC)c1	x	x	x	0	x
COc1ccc(CNC(=O)c2cnc3sc(N4CCCCCC4)nn3c2=O)cc1	0	x	x	0	x
CCCCN(C)C(=O)c1cccc(OC2CCN(CC(C)(C)C)CC2)c1	1	0	-2	-1	67*
CC(C)c1ccc(NC(=O)CCNS(=O)(=O)c2cccc3nonc23)cc1	0	-1	-4	1	8
CCOC(=O)c1[nH]c2ccccc2c1NC(=S)Nc1ccccc1	1	u	13	16	5
CN1CCN(c2nc(Nc3ccccc3)nc(N)c2[N+](=O)[O-])CC1	-1	-2	-17	-25	83*
Cc1ccc(NC(=O)c2cccc(S(C)(=O)=O)c2)cc1	1	-2	-9	2	-3
N#Cc1c(NC(=O)/C=C/C(=O)O)sc2c1CCN(Cc1ccccc1)C2	6	0	-6	5	14
CC(=O)NNC(=S)NC(=O)C(c1ccccc1)c1ccccc1	2	1	-8	-1	9
CN(C)C=Nc1c(Br)cc(Br)c2nonc12	63*	0	1	-8	2
COc1ccccc1N1CCN(C2CCCN(Cc3c(F)cccc3F)C2)CC1 (configuration not stated)	0	-4	-2	-21	53*
